SMILES strings stand for the structures. This is part of a sample that, as a whole, favours compounds with a hit. Of some 83,000 tested, about 20% had one in any assay.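 The test compound was applied at a single concentration to cells in 96-well plates for 48 hours, and percent growth was recorded.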 Values without a mark were called inactive. Calls of active or inactive are those of the source. How the source made its calls: active means growth percent below 10; inactive means the rest.

The subject of this experiment is NCI-H23 lung. Put plainly: NCI-60 one-dose screen, 48 h (100 = growth as untreated, 0 = no growth, -100 = all killed). As to conditions: 10 µM.
Regarding `CC(=O)Nc1ccc(-c2cn(-c3cccc(C(=O)Nc4cc(C(F)(F)F)cc(C(F)(F)F)c4)c3)nn2)cn1`, the growth is -68.6% (active).

Consider `NS(=O)(=O)c1ccc(N=Nc2c(O)n(CC(=O)Nc3ccccc3Br)c3ccccc23)cc1`, for which the growth was 40%.

For the compound `N#Cc1c(Cl)nc(SCc2ccc(F)cc2)nc1-c1ccc(F)cc1`, the growth was 95.7%.

On to `CN(C)c1ccc(/C=C/C(=O)c2ccc(NC(=O)CN3C(=O)NC(C)(c4ccccc4)C3=O)cc2)cc1` (stereo not given), for which the growth was 66%.

For `Cc1cc(C)nc(NS(=O)(=O)c2ccc(N/C(N)=N/c3nccc(-c4cccs4)n3)cc2)n1`, the growth is 90%.

As for `COc1ccc(/C=C/C(=O)c2ccc(N3CCN(C)CC3)cc2)c(C(F)(F)F)c1`, the growth is 28.2%.

For the compound `Clc1ccc(/C=N/Nc2ncnc3sc4c(c23)CCN(Cc2ccccc2)C4)cc1`, the growth is 13.9%.

`COc1cccc(/C=N/NC(=O)c2ccc3nc(-c4ccc(Cl)cc4)[nH]c3c2)c1O`: the growth is -95.2% (active).

For the compound `COc1ccc(-c2nc(S(=O)(=O)c3ccc(C)cc3)c(S(=O)(=O)CC(=O)N(C)Cc3ccccc3)o2)cc1`, the growth was 44%.

Turning to `CC1=C2C(=C[C@@](C)(CO)[C@@H]2O)/C(=N\N)[C@](C)(O)C12CC2`, the growth is -77.8% (active).

Regarding `CC(=O)c1ccc(Nc2nc(SC(C)C)nc(-c3ccccc3)c2C#N)cc1`, the growth is 22.4%.

As to `CCN1CCN(Cc2ccc(NC(=O)c3cccc(-n4cc(-c5ccc(NC(C)=O)nc5)nn4)c3)cc2C(F)(F)F)CC1`, the growth is 93%.

Take `CC(C)c1ccc(C(=O)Nc2sc3c(c2C(N)=O)CCC(=O)C3=O)cc1`: the growth is 81.3%.

On to `COc1cc(C2CC(c3ccc(C)cc3)=Nc3c(N)nc(N)nc3N2)ccc1Oc1nc(Nc2ccc(F)cc2)nc(N(C)C)n1` (stereo not given), for which the growth was 73%.

As for `O=c1c2ccccc2nc(COc2ccccc2)n1/N=C/c1ccc(N2CCCC2)cc1`, the growth is 85%.

Regarding `CCN1CCN(c2ccc(NC(=O)Nc3ccc4c(c3F)CCN4c3ccnc(C(=O)NC)c3)cc2C(F)(F)F)CC1`, the growth is -79.4% (active).

Regarding `O=c1[nH]c2ccccc2cc1CSc1ccc(Nc2nccc(-c3ccc4ccccc4c3)n2)cc1`, the growth was 18.1%.

Turning to `O=C(CNc1nc(-c2ccccc2)cs1)Nc1cccc(Cl)c1`, the growth was 28.4%.

Turning to `O=c1[nH]c2ccccc2cc1CSc1ccc(Nc2nccc(-c3ccc(Cl)cc3)n2)cc1`, the growth was -26.6% (active).

As for `O=C1Nc2cc(-c3ccc(NC(=O)c4cccc([N+](=O)[O-])c4)cc3)ccc2/C1=C/c1ccc[nH]1`, the growth is 71.6%.

On to `COc1ccc(-c2ccc(/C=N/NC(=O)c3[nH]c4ccc(Br)cc4c3-c3ccccc3)o2)cc1`, for which the growth was 50%.

Turning to `CN1CCN(c2ccc(C(=O)/C=C/c3cc(C(F)(F)F)ccc3Cl)cc2)CC1`, the growth is -95.3% (active).

Turning to `COc1ccc(-c2cc(-c3cc(C(=O)c4ccccc4)n4ccc(C)cc34)nc(N)c2C#N)cc1`, the growth is 55%.

As for `O=C(Nc1ccc(I)cc1)Nc1nc2ccc([N+](=O)[O-])cc2s1`, the growth is -95.9% (active).

For `CCCCCCCCCCCCCCCCCCCC(=O)NCCc1c[nH]c2ccc(O)cc12`, the growth was 103%.
